40 compounds from PubChem BioAssay (EPA / NIEHS) can be followed below.

Active and inactive are the calls of the source. Rule for the calls: active = hit-call score of the fitted dose curve at least 0.9, where 1 is the maximum; inactive = score below 0.9.

Read-out in the assay: Pro-epidermal growth factor (Homo sapiens) (UniProt P01133)
Put plainly: LTEA_HepaRG_EGF: Life Technologies and Expression Analysis (LTEA) Assay for Epidermal growth factor (EGF) using HepaRG (AID 2283489). The following applies: mRNA level, 48 h; actives raise or lower the signal. As for the experimental part:
LTEA_HepaRG is a cell based, multiplexed-readout assay that uses HepaRG, a human liver cell line, with measurements taken at 48 hours after chemical dosing on a 96-well plate.LTEA_HepaRG_EGF is one of 102 assay component(s) measured in the LTEA HepaRG cell culture assay. It is a marker of Cell proliferation, survival, death.Data from the assay component LTEA_HepaRG_EGF was analyzed into 1 endpoint. This assay endpoint, LTEA_HepaRG_EGF, was analyzed with bidirectional fitting relative to DMSO as the negative control and baseline of activity. Using a type of inducible reporter, measures of mRNA induction for gain or loss-of-signal activity can be used to understand regulation of transcription factor activity. To generalize the intended target to other relatable targets, this assay endpoint is annotated to the growth factor intended target family, where the subfamily is EGF-like domain.
A total of 1060 chemcials from the ToxCast library were tested in eight-point concentration-response experiments. Cell culture and cytotoxicity assays were conducted at Thermo Fisher Scientific's Custom Services facility (Madison, WI). A single lot of human HepaRG cells (Thermo Fisher Scientific, Frederick, MD) was used for the cell culture experiments. 96-well format collagen type I coated plates of human HepaRG cells were prepared using established methods. Briefly, cryopreserved HepaRG cells were thawed, plated at a density of approximately 100,000 cells/well in HepaRG Thaw, Plate, and General Purpose media (HPRG770, Thermo Fisher Scientific), and incubated for 48 hours. 0.5% DMSO was selected as vehicle control to balance the requisite need of DMSO in HepaRG cultures to maintain differentiation (for example, baseline metabolism, proportions of hepatocytes vs. cholangiocytes), while enabling further hepatic receptor pathway activation (for example, PXR and CAR) in response to chemical exposure. 48 hours after plating, the culture medium was replaced with HepaRG Serum-Free Incudtion Media. Cells were exposed to each test chemical in duplicate and maintained in CO2 incubators for another 48 hours. Chemical plates were thawed to room temperature and 200x concentrations of treatment groups were prepared. 8-point conentration-reponse curves were made with the highest exposure at 100 uM, followed by half-log dilutions, all in 0.5% DMSO. Each test plate contained variouse controls, induction positive controls (1mM phenobarbital), cytotoxicity positive controls ([…] aflatoxin B1), vehicle controls (0.5% DMSO), and total lysis controls (0.5% DMSO). Cell morphology images were taken using an Essen IncuCyte FLR automated microscope, with six 96-well plates imaged in about 24 minutes. Images were captured and exported and JPEG files. Spent culture media was transfered to black-well plates for the LDH assay, and remaining media was sorted at -80 C for later use. Cells were treated with RLT buffer and frozen until shipped for gene expression analysis. Total RNA was isolated from the cell suspension in 75 uL of Buffer RLT (Qiagen, Germantown, MD 20874) by Quintiles/Expression Analysis (Durham, NC) using a custom isolation procedure. Total RNA from each plate well was transferred to a preamplification plate. Fluidigm's 96.96 Dynamic ArrayTM (Fluidigm, Amsterdam, the Netherlands) technology was used for gene expression analyses by quantitative reverse transcription polymerase chain reaction (qRT-PCR, performed by Quintiles/Expression Analysis, Durham, NC)89. Standard TaqManTM Assays (Applied Biosystems/ThermoFisher Scientific, Foster City, CA) were used to assess the expression of 93 genes selected based on their selectivity and sensitivity to important hepatic receptors known to be modulated by environmental chemicals; importance in human hepatocyte functionality; and hepatotoxicity. […]
Regarding `CCCCOC(=O)CCCCC(=O)OCCCC`, the compound was called inactive.

`CCc1nc(N)nc(N)c1-c1ccc(Cl)cc1`: the compound was classed as inactive.

Turning to `CCCC[C@H]1CN(CC2CCOCC2)C(=O)OC12CCN(C1(C)CCN(C(=O)c3c(C)ncnc3C)CC1)CC2`, the result was inactive.

As for `CCCCCCCCCCCCCCCCO`, the result was inactive.

For the compound `CC(N)=O`, the compound was called inactive.

For `O=C1CCCCC1`, the result was inactive.

For the compound `C#CC(O)C(CC)CCCC` (stereo not given), the outcome was inactive.

On to `CN(C)CCCN1c2ccccc2Sc2ccc(Cl)cc21`, for which the compound was called inactive.

`CCN(CC)CCOc1ccc(C(=C(Cl)c2ccccc2)c2ccccc2)cc1`: the result was inactive.

On to `Nc1nc(=S)c2[nH]cnc2[nH]1`, for which the outcome was inactive.

On to `Cn1cnc2c1c(=O)[nH]c(=O)n2C`, for which the compound was classed as inactive.

Consider `Cc1cc(SC2=C(O)C[C@@](CCc3ccc(N)cc3)(C(C)C)OC2=O)c(C(C)(C)C)cc1CO`, for which the AC50 is 6.35 µM (active).

Take `CSc1ccc(Oc2ccc(S(N)(=O)=O)cc2CN(C)C)cc1C`: the outcome was inactive.

With `CC(=O)[C@@]1(O)CC[C@H]2[C@@H]3CCC4=CC(=O)CC[C@]4(C)[C@H]3CC[C@@]21C`, the compound was classed as inactive.

Take `N[C@@H](Cc1c[nH]c2ccccc12)C(=O)O`: the outcome was inactive.

Take `CCCCCCCC(=O)OC`: the outcome was inactive.

With `CC(C)COC(=O)CCCCC(=O)OCC(C)C`, the call was inactive.

With `Cc1cn([C@H]2C=C[C@@H](CO)O2)c(=O)[nH]c1=O`, the compound was classed as inactive.

For the compound `C=CCCCCCCCCCCCC`, the call was inactive.

In the case of `CC(=O)CC(c1ccccc1)c1c(O)c2ccccc2oc1=O` (stereo not given), the compound was called inactive.

Regarding `CC(C)c1cccc(C(C)C)c1NC(=O)NS(=O)(=O)c1cc(C(C)(C)O)co1`, the result was inactive.

Regarding `O=C(O)CC(O)(CC(=O)O)C(=O)O`, the outcome was inactive.

For the compound `NC(=Nc1ccccc1)Nc1ccccc1`, the call was inactive.

With `Cc1ccc(-c2cc(C(F)(F)F)nn2-c2ccc(S(N)(=O)=O)cc2)cc1`, the compound was called inactive.

With `CCCCC(CC)COC(=O)CCCCCCCC(=O)OCC(CC)CCCC` (stereo not given), the outcome was inactive.

Regarding `C=CCc1ccc(OC)c(OC)c1`, the compound was called inactive.

As for `CC(COCC(C)OC(=O)c1ccccc1)OC(=O)c1ccccc1` (stereo not given), the call was inactive.

For the compound `O=C(NS(=O)(=O)/C=C/c1cccs1)c1ccc(F)cc1Br`, the result was inactive.

Take `CC(=O)O[C@]1(C(C)=O)CC[C@H]2[C@@H]3C=C(Cl)C4=CC(=O)[C@@H]5C[C@@H]5[C@]4(C)[C@H]3CC[C@@]21C`: the compound was classed as inactive.

Regarding `O=NO`, the outcome was inactive.

In the case of `COC(=O)CCCC(=O)OC`, the compound was called inactive.

As to `O=C1O[C@H]([C@H](O)CO)C(O)=C1O`, the result was inactive.

`CCOCCOCCO`: the call was inactive.

With `OCC(CO)n1cnc(-c2ccc(F)cc2)c1-c1ccnc(Oc2ccccc2)n1`, the compound was classed as inactive.

In the case of `CC(C)c1cccc(C(C)C)c1`, the compound was classed as inactive.

In the case of `CCCCC(CC)CO` (stereo not given), the result was inactive.

Take `CCCCCCCCCC[N+](C)(C)[O-]`: the compound was called inactive.

For `Nc1nc(Cl)nc2c1ncn2[C@H]1C[C@H](O)[C@@H](CO)O1`, the compound was classed as inactive.

Consider `CCC(C)N(C)C(=O)c1cc2ccccc2c(-c2ccccc2Cl)n1` (stereo not given), for which the call was inactive.

Consider `CCCCCCC(C=O)=Cc1ccccc1`, for which the compound was classed as inactive.
